Assay results as given in ChEMBL document CHEMBL3988442, “University of Dundee, Small-Polar-MMV Screening Library” (2021).

What was measured:
[1] = biological target: T1, Aspartate--tRNA(Asp/Asn) ligase (Mycobacterium tuberculosis (strain ATCC 25618 / H37Rv)) (UniProt P9WFW3); assay: Assay for Asp RNA synthetase-1 from Mycobacterium tuberculosis; format: functional; set-up: scale not given: direction of the effect not stated beside the values; details: 30 µM; note: in the data most compounds retested in dose-response had high values
T1 sequence (whole entry): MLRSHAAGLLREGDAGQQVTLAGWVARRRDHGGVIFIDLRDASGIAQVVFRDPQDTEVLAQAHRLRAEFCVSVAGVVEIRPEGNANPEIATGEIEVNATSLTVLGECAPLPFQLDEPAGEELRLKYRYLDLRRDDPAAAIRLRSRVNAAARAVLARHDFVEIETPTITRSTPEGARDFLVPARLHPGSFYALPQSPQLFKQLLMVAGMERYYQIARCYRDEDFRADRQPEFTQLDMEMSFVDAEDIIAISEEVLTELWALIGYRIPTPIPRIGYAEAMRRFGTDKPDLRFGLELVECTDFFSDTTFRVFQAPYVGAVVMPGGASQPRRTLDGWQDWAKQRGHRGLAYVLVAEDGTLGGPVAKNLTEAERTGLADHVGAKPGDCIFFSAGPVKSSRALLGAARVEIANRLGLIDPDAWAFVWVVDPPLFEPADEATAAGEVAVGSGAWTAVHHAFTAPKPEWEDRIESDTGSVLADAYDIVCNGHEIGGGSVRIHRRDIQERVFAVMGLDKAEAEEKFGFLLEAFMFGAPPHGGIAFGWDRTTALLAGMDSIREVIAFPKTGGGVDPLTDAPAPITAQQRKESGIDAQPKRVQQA

[2] = biological target: Shiga toxin 2 (Escherichia coli O157:H7) (UniProt P09385+P09386); assay: E. coli 0.157:H7 Shiga Toxin SOP - stx2 screening assay; format: functional; set-up: scale not given: direction of the effect not stated beside the values; details: 30 µM

Row | SMILES | Percent Effect [1] | Percent Effect [2]
1 | c1cnn(CC2CCCCN2c2ncnc3sccc23)c1 (centres undefined) | 2.59% | –
2 | COc1ccc(CNC(C)c2cccc(Cl)c2)c(OC)c1OC (centres undefined) | -3.05% | –
3 | CCC(C(=O)NCc1ccncc1)N(c1cccc(C)c1)S(C)(=O)=O (centres undefined) | -1.51% | –
4 | CCS(=O)(=O)N1CCC(c2nnc(CN3CCCC3)n2C2CC2)CC1 | -0.379% | –
5 | N#Cc1cccc(CS(=O)(=O)NCC(O)Cc2ccccc2)c1 (centres undefined) | -0.908% | –
6 | Cc1ccc(CNC(=O)N(Cc2ccccc2F)C2CC2)cn1 | -0.931% | –
7 | Cc1cccc(NC(=O)[C@@H]2CCCN2CC(=O)N2CCCCCC2)n1 | -2.13% | –
8 | c1cn(Cc2nnc(C3CCN(c4nccs4)CC3)n2C2CC2)cn1 | -3.69% | –
9 | CN(C)c1ccc(CCNC(=O)C2CCC(=O)N(C3CCCC3)C2)cc1 (centres undefined) | -4.1% | –
10 | CNC(=O)Cn1cc(C#N)c(=O)c2cc(Br)ccc21 | 0.0345% | –
11 | CC(C)c1nccn1CCCNC(=O)c1ccc(N(C)C)nc1 | -2.17% | –
12 | COc1ccc(-n2cnnc2SCC(C)(C)O)cn1 | -0.425% | –
13 | OC1(CN2CCCC2)CCCN(Cc2ccc(F)cc2Cl)C1 (centres undefined) | 4.15% | –
14 | N#Cc1ccnc(N2CCC(c3nccn3Cc3cscn3)CC2)c1 | -4.66% | –
15 | Cc1nc(C)n(CC2CCCCN2CC(=O)Nc2nncs2)n1 (centres undefined) | -3.83% | –
16 | COc1ccc([C@@H]2CN(C(=O)CCC(F)(F)F)C[C@H]2NC(C)=O)cc1 | -2.84% | –
17 | Cc1nonc1CN(C)CC1(O)CCCN(CCC2CCCCC2)C1=O (centres undefined) | 0.149% | –
18 | CCSCCC(=O)Nc1ncn(Cc2cccnc2)n1 | -2.31% | –
19 | CCNC(=O)NC(=O)CSC(C)c1c(F)cccc1F (centres undefined) | -1.51% | –
20 | O=C(CC1=CCCCC1)NCCc1csc(N2CCCC2)n1 | 2.52% | –
21 | c1cn(Cc2nnc(C3CCN(C4CCOCC4)CC3)n2C2CC2)cn1 | -3.53% | –
22 | O=C(NCCc1csc(N2CCCC2)n1)N(C1CCCC1)C1CC1 | 4.33% | –

Row | SMILES | Percent Effect [1] | Percent Effect [2]
23 | COc1cccc(CN(C)C(=O)CN2CCN(CCO)CC2)c1 | -0.747% | –
24 | CC(C)N(C)CC(=O)NC1CCc2nccn2C1 (centres undefined) | 1.39% | –
25 | Cc1nn(C)c(Cl)c1C1CCCN1c1ncnc2sccc12 (centres undefined) | -2.03% | –
26 | Cn1ccnc1SCc1nc(C(C)(C)NC(=O)OC(C)(C)C)no1 | -0.333% | –
27 | Cc1ccc(C2COCCN2C(=O)c2ccc(CN(C)C)cc2)o1 (centres undefined) | -1.28% | –
28 | CS(=O)(=O)NCCC(=O)NC1CCc2nccn2C1 (centres undefined) | 3.25% | –
29 | CCN(CC)CC(=O)NCCc1csc(N2CCCC2)n1 | 1.28% | –
30 | Cc1cnn(Cc2cc(F)ccc2F)c1NC(=O)C1COCCO1 (centres undefined) | -0.287% | –
31 | Cc1nn(CCO)c(C)c1CNC1CCC(C)(C)c2ccccc21 (centres undefined) | -0.793% | –
32 | CCc1nc(CCNC(=O)Nc2ccc(C(=O)NC)cc2C)cs1 | -2.88% | –
33 | Cc1cnc(C)c(N2CCN(Cc3ccc(-c4cc[nH]n4)o3)CC2)n1 | 0.816% | –
34 | Cc1nccn1CCC1CCCCN1Cc1ccc(N(C)C)nc1 (centres undefined) | 2.17% | –
35 | CC(C)c1ncc(CN2C[C@@H](CN3CCC(CO)CC3)[C@@H](CO)C2)cn1 | -1.92% | –
36 | O=C1N(Cc2ccccc2F)CCCC12CCN(C1CCSCC1)C2 (centres undefined) | -2.75% | –
37 | Cc1cnn(CCNCc2csc(C)n2)c1 | 0.747% | –
38 | COc1ccccc1OCCN1CCCC(c2noc(C3CC3)n2)C1 (centres undefined) | -2.65% | –
39 | O=C(O)[C@]12CCCN(Cc3ccncc3)[C@@H]1CCN(c1cnccn1)C2 | 0.862% | –
40 | CS(=O)(=O)c1ccc(OCCNCc2ccc(F)cc2F)cc1 | 4.17% | -84.6%
41 | COCCN1CCN(Cc2noc(C3CC3)n2)CC1C (centres undefined) | -6.85% | -12.1%
42 | COC(=O)C1CCN(C(=O)c2ccc(N(C)S(C)(=O)=O)c(C)c2)CC1 | -4.11% | -5.54%
43 | CCn1ccnc1CN1CCN(CCOc2cccc(C#N)c2)CC1 | -0.322% | -9.38%
44 | CN(C)c1ncccc1CNC(=O)N1CCCC1c1ccsc1 (centres undefined) | 2.25% | 5.76%

Row | SMILES | Percent Effect [1] | Percent Effect [2]
45 | CCc1nc(NCC(=O)N2CCOCC2)c2c(n1)c(C)nn2CC | -2.73% | -15.5%
46 | O=C(c1ccncc1)N1CCCn2c(CN3CCCCC3)nnc2C1 | -3.93% | -4.1%
47 | COc1ccc(OCc2cc(C(=O)N3CCN[C@H](C)C3)n[nH]2)c(Cl)c1 | -1.22% | -61%
48 | Cc1ccccc1-c1cncc(C2CCN(C(C)C)CC2)n1 | -1.25% | -10.3%
49 | Cc1cc(N2CCN(Cc3nccn3C)CC2)cc(C)n1 | 2.09% | -75.9%
50 | Cc1ccc(C)c(-n2ccc3nc(N4CCCC4)ncc3c2=O)c1 | -4.04% | -36.3%
51 | COc1ccc(Br)c(C(=O)NCC2CCN(C(=O)c3ccoc3)CC2)c1 | -5.03% | 0.84%
52 | CN(C)C(=O)N1CCOCC2(CCN(c3ccccn3)C2)C1 (centres undefined) | 1.11% | -15.4%
53 | Cn1nc(CNC(=O)c2nc3ccccc3s2)c2c1CCOC2 | -0.335% | 1.68%
54 | Cc1cc(=O)n2ncnc2n1CC(O)c1ccccc1Cl (centres undefined) | -0.03% | -19.6%
55 | CCN(C(=O)COC)C(c1cccnc1)c1cc(C)cc(C)c1 (centres undefined) | 1.28% | -51.4%
56 | N#Cc1cccnc1NCCNC(=O)N1CCCSCC1 | 0.546% | 12.8%
57 | O=C(C1CCCCN1Cc1nc(-c2ccco2)no1)N1CCCC1 (centres undefined) | 3.38% | 27.5%
58 | O=C(NCCc1cccnc1)N1CCCC1c1ccsc1 (centres undefined) | -2.72% | 1.93%
59 | Cc1cnc(CN2CCCC(c3cc(C(N)=O)[nH]n3)C2)o1 (centres undefined) | 9.73% | 13.4%
60 | CC(=O)c1cc(CN2C[C@H]3CC[C@@H]2CN(S(=O)(=O)N(C)C)C3)cs1 | -1.45% | -57.1%
61 | COCc1nn(C(C)C)c2c1CCN(Cc1cccs1)C2 | -2.9% | 18.3%
62 | CC(COc1ccccc1)NCc1nc(-c2cccnc2)no1 (centres undefined) | -2.31% | 1.39%
63 | CN1CCN(CC2CC2)C(=O)c2cnc(N3CC[C@@H](O)C3)nc21 | 3.75% | -9.73%
64 | O=C(COc1ccc2c(c1)CCC2)NS(=O)(=O)c1cncc(Br)c1 | 4.7% | 4.36%
